Source: PubChem BioAssay (EPA / NIEHS)
“And” between values parts separate entries of the source, which are not always exact repeats. Equal values may be shown once. Inconclusive results are not listed. Some structures have more than one record in an assay (separate samples or runs), and their calls can disagree. The source made the active and inactive calls. How the source made its calls, unless noted: active means hit-call score of the fitted dose curve at least 0.9, where 1 is the maximum; inactive means score below 0.9.

Tests used:
[1] = BSK_3C_VCAM1: BioMAP Diversity Plus: 3C Assay for Vascular cell adhesion molecule 1 (VCAM1) Biomarker Activity (AID 2282999); details: BioMAP 3C HUVEC, VCAM1 ELISA, cytokine-stimulated; actives raise or lower the signal
In short: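 Vascular primary endothelium (human umbilical vein) was exposed to chemicals and assayed 24 h later. VCAM-1 levels came from ELISA, with DMSO serving as baseline for bidirectional fitting.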

[2] = BSK_3C_Proliferation: Cell Proliferation Assessment in the BioMAP Diversity Plus: 3C Assay (AID 2283006); details: primary human endothelial cells (HUVEC);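 on AC50: potency may reflect either rise or fall in cell number versus DMSO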
In short: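 Proliferation as total protein: sulforhodamine B (0.1%) stain of TCA-fixed subconfluent human umbilical vein endothelial cells, absorbance 560 nm, 48 h after dosing. Activity fitted in both directions against DMSO baseline.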

[3] = read-out: E-selectin (Homo sapiens) (UniProt P16581); test: BSK_3C_Eselectin: BioMAP Diversity Plus: 3C Assay for Eselectin Biomarker Activity (AID 2283015); details: primary human endothelial cells (HUVEC); actives raise or lower the signal
In short: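 Endpoint derived by bidirectional fitting against DMSO vehicle; signal is ELISA-detected E-selectin from primary HUVEC at 24 h post-dosing, with parallel SRB staining (0.1% SRB, 560 nm) flagging cytotoxicity.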

[4] = read-out: Human Leukocyte Antigen - DR isotype (HLADR), HLA-DRA (gene 3122); test: BSK_3C_HLADR: BioMAP Diversity Plus: 3C Assay for Human Leukocyte Antigen - DR isotype (HLADR) Biomarker Activity (AID 2283019); details: primary human endothelial cells (HUVEC); actives raise or lower the signal
In short: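 Compound added to primary HUVEC cultures, 24 h incubation, then HLA-DR determined by ELISA; endpoint derived by bidirectional fitting relative to DMSO negative control.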

[5] = BSK_BE3C_SRB: Viability Assessment in the BioMAP Diversity Plus: BE3C Assay (AID 2283028); details: primary human bronchial epithelial cells;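 on AC50: fitted both ways so AC50 may mark signal gain or loss versus DMSO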
In short: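 SRB total-protein staining (0.1%, after TCA fixation) of chemically dosed human bronchial epithelial primary cells at 24 h; DMSO serves as the negative control for bidirectional curve fitting.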

[6] = read-out: Thrombomodulin, THBD (gene 7056); test: BSK_3C_Thrombomodulin: BioMAP Diversity Plus: 3C Assay for Thrombomodulin Biomarker Activity (AID 2283029); details: primary human endothelial cells (HUVEC); actives raise or lower the signal
In short: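 ELISA measurement of thrombomodulin on HUVEC surface 24 h after chemical dosing; activity fitted in both directions relative to DMSO vehicle.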

[7] = read-out: Vascular cell adhesion molecule 1 (VCAM1), VCAM1 (gene 7412); test: BSK_4H_VCAM1: BioMAP Diversity Plus: 4H Assay for Vascular cell adhesion molecule 1 (VCAM1) Biomarker Activity (AID 2283033); details: primary human endothelial cells (HUVEC); actives raise or lower the signal
In short: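 VCAM-1 ELISA read 24 h after chemical dosing of HUVEC in the BioMAP 4H system, with gain or loss of signal fitted relative to DMSO. Parallel SRB staining (560 nm) checked overt cytotoxicity.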

[8] = read-out: Interferon-gamma inducible Protein 10 (IP10), CXCL10 (gene 3627); test: BSK_BE3C_IP10: BioMAP Diversity Plus: BE3C Assay for Interferon-gamma inducible Protein 10 (IP10) Biomarker Activity (AID 2283034); details: primary human bronchial epithelial cells; actives raise or lower the signal
In short: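 IP-10 quantified by ELISA in human primary bronchial epithelial cell cultures at 24 hours post-dosing. Gain or loss of signal fitted relative to DMSO; parallel SRB staining assessed overt cytotoxicity.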

[9] = read-out: Urokinase-type plasminogen activator receptor (uPAR), PLAUR (gene 5329); test: BSK_BE3C_uPAR: BioMAP Diversity Plus: BE3C Assay for Urokinase-type plasminogen activator receptor (uPAR) Biomarker Activity (AID 2283039); details: primary human bronchial epithelial cells; actives raise or lower the signal
In short: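 uPAR levels were measured by ELISA after 24 h compound treatment of primary human bronchial epithelial cells, fitted in both directions relative to DMSO. Parallel SRB staining served as the cytotoxicity read-out.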

[10] = read-out: Interleukin-6 (IL6), IL6 (gene 3569); test: BSK_CASM3C_IL6: BioMAP Diversity Plus: CASM3C Assay for Interleukin-6 (IL6) Biomarker Activity for (AID 2283040); details: primary human coronary artery smooth muscle cells; actives raise or lower the signal
[11] = read-out: Interleukin-8 (IL8), CXCL8 (gene 3576); test: BSK_CASM3C_IL8: BioMAP Diversity Plus: CASM3C Assay for Interleukin-8 (IL8) Biomarker Activity (AID 2283042); details: primary human coronary artery smooth muscle cells; actives raise or lower the signal;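 further: IL-8 protein level quantified by ELISA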
[12] = read-out: Low-density lipoprotein receptor (LDLR), LDLR (gene 3949); test: BSK_CASM3C_LDLR: BioMAP Diversity Plus: CASM3C Assay for Low-density lipoprotein receptor (LDLR) Biomarker Activity (AID 2283045); details: primary human coronary artery smooth muscle cells; actives raise or lower the signal;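 further: LDLR protein level on the cell surface quantified by ELISA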
[13] = read-out: Monocyte Chemoattractant Protein-1 (MCP1), CCL2 (gene 6347); test: BSK_CASM3C_MCP1: BioMAP Diversity Plus: CASM3C Assay for Monocyte Chemoattractant Protein-1 (MCP1) Biomarker Activity (AID 2283046); details: primary human coronary artery smooth muscle cells; actives raise or lower the signal;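 further: MCP-1 level quantified by ELISA 24 h after dosing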
[14] = BSK_CASM3C_Proliferation: Cell Proliferation Assessment in the BioMAP Diversity Plus: CASM3C Assay (AID 2283047); details: primary human coronary artery smooth muscle cells;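 further: sub-confluent cells exposed 48 h before staining; fitted both ways against DMSO so gain or loss of cell number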
[15] = read-out: Monokine induced gamma interferon (MIG), CXCL9 (gene 4283); test: BSK_CASM3C_MIG: BioMAP Diversity Plus: CASM3C Assay for Monokine induced gamma interferon (MIG) Biomarker Activity (AID 2283048); details: primary human coronary artery smooth muscle cells; actives raise or lower the signal;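 further: MIG protein level measured by ELISA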
CD38, CD38 (gene 952) = test: BSK_SAg_CD38: BioMAP Diversity Plus: SAg Assay for CD38 Biomarker Activity (AID 2283087); details: primary human HUVEC with PBMC; actives raise or lower the signal
In short: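 CD38 quantified by ELISA (fluorescence) in a superantigen-activated endothelial cell–PBMC co-culture at 24 h post-dose. Activity fitted in both directions relative to DMSO; parallel SRB and Alamar Blue cytotoxicity read-outs.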

[16] = read-out: Monocyte Chemoattractant Protein-1 (MCP1), CCL2 (gene 6347); test: BSK_SAg_MCP1: BioMAP Diversity Plus: SAg Assay for Monocyte Chemoattractant Protein-1 (MCP1) Biomarker Activity (AID 2283090); details: primary human HUVEC with PBMC; actives raise or lower the signal
In short: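 Values derive from bidirectional fitting of ELISA-measured MCP1 against DMSO controls. Readings were taken 24 h after dosing human vascular endothelial cells co-cultured with peripheral blood mononuclear cells under superantigen stimulation.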

[17] = read-out: E-selectin (Homo sapiens) (UniProt P16581); test: BSK_SAg_Eselectin: BioMAP Diversity Plus: SAg Assay for Eselectin Biomarker Activity (AID 2283091); details: primary human HUVEC with PBMC; actives raise or lower the signal
In short: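 Endpoint values derive from bidirectional fitting relative to DMSO, using ELISA-measured E-selectin in a human vascular co-culture (umbilical vein endothelium plus PBMC) sampled 24 h after dosing.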

[18] = BSK_SAg_PBMCCytotoxicity: PBMC Cytotoxicity Assessment in the BioMAP Diversity Plus: SAg Assay (AID 2283093); details: primary human HUVEC with PBMC;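 further: PBMC viability measured as Alamar Blue reduction fluorescence at 546/580 nm; fitted both ways against DMSO so a hit may be loss or gain of signal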;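 on AC50: PBMC superantigen activated with SEB plus TSST-1 one hour after compound addition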
In short: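 Alamar Blue reduction (6 h, 546/580 nm) reports PBMC cytotoxicity after 90 h superantigen activation (SEB, TSST-1; 20 ng/mL final each) with 1 h compound pre-treatment. Gain or loss of signal fitted versus DMSO.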

[19] = target: Estrogen receptor beta (Homo sapiens) (UniProt Q92731); test: OT_ER_ERbERb_0480: Odyssey Thera (OT) 8-hour HEK293T Protein-Complementation Assay for Estrogen Receptor-beta/-beta Homodimer (AID 2283357; active means hit-call score of the fitted dose curve at least 0.9, where 1 is the maximum;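 further: active means signal gain over DMSO baseline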)
Chain of Estrogen receptor beta (Homo sapiens) (Q92731 whole entry, looked up, the tested form may be a part): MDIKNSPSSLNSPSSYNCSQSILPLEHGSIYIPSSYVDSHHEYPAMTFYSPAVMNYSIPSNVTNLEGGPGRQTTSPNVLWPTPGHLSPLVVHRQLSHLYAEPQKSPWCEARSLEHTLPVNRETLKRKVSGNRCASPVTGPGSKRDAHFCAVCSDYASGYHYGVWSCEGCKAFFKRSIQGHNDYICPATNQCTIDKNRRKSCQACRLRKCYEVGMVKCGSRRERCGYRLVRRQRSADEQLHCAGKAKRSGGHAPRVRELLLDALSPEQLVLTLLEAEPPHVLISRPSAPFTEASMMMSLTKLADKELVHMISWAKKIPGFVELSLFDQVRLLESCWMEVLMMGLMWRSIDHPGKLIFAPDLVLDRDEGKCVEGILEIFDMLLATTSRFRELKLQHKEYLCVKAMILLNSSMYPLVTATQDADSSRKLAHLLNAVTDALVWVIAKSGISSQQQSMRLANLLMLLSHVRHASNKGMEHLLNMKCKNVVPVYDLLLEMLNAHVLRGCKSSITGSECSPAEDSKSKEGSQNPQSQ
In short: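 Fluorescence gain from complemented reporter fragments on ER-beta LBD homodimer in HEK293T was quantified against DMSO controls after 8 h treatment, fixation in 4% formaldehyde and Draq5 staining.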

Measured: AC50

Chain of E-selectin (Homo sapiens) (P16581 whole entry, looked up): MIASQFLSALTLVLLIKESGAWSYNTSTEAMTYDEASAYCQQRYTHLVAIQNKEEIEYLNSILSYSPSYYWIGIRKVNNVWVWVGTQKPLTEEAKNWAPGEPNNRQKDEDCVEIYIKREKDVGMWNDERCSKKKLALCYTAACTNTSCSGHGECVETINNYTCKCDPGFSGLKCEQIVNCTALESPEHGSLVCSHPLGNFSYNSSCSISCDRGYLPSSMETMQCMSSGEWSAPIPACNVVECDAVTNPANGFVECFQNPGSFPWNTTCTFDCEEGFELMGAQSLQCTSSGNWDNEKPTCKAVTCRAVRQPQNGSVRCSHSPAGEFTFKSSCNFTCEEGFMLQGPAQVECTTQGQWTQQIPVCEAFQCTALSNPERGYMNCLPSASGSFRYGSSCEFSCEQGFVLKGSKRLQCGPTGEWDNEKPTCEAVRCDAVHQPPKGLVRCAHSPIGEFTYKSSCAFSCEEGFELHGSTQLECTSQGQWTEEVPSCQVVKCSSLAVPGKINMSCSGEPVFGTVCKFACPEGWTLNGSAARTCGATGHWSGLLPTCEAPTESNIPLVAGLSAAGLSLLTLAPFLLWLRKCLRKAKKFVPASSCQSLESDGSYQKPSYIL

CC(C)CCCCCCCOC(=O)c1ccccc1C(=O)OCCCCCCCC(C)C
not listed: [19]
inactive: all other assays above

CC1(C)[C@H](C(=O)O[C@H](C#N)c2cccc(Oc3ccccc3)c2)[C@@H]1C=C(Br)Br
inactive: [1] | [2] | [3] | [4] | [5] | [6] | [7] | [8] | [9] | [10] | [11] | [12] | [13] | [14] | [15] | CD38, CD38 (gene 952) | [16] | [17] | [18] | [19]
active: CD38, CD38 (gene 952) 2.42 µM | [17] 1.52 µM

CCOC(=O)C1OC1(C)c1ccccc1 (stereo not given)
inactive: [19]

O=[N+]([O-])c1ccc(Cl)cc1
inactive: all assays above

O=S(=O)(O)OOS(=O)(=O)O
inactive: [19]

O=C1C=CC(=O)C=C1
active: [1] 13.8 µM and 20 µM | [2] 26.2 µM and 6.35 µM | [3] 13.4 µM and 8.64 µM | [4] 28.8 µM and 13.8 µM | [7] 16.1 µM and 20 µM | [8] 16.3 µM and 30.9 µM | [14] 30.4 µM and 15.2 µM | CD38, CD38 (gene 952) 30.4 µM and 25.7 µM | [16] 31.4 µM | [17] 30.7 µM and 25.2 µM | [18] 9.09 µM and 7.38 µM
inactive: [5] | [6] | [9] | [10] | [11] | [12] | [13] | [15] | [16]

CC(Cc1ccc(C(C)(C)C)cc1)CN1C[C@@H](C)O[C@@H](C)C1 (stereo not given in full)
inactive: [19]

CCC(C)c1cc([N+](=O)[O-])cc([N+](=O)[O-])c1OC(=O)C=C(C)C (stereo not given)
active: [1] 20 µM | [2] 11.2 µM | [3] 14.4 µM | [4] 5.85 µM | [5] 32.5 µM | [7] 9.17 µM | [8] 8.21 µM | [9] 32.8 µM | [11] 9.2 µM | [12] 31.2 µM | [14] 36.2 µM | [15] 33 µM | CD38, CD38 (gene 952) 10.3 µM | [16] 12.6 µM | [17] 8.28 µM | [18] 28.2 µM
inactive: [6] | [10] | [13]

COC(C)(C)CCC[C@H](C)C/C=C/C(C)=C/C(=O)OC(C)C
inactive: [5] | [6] | [9] | [10] | [11] | [13]
active: [1] 28.8 µM | [2] 26 µM | [3] 28.7 µM | [4] 28.3 µM | [7] 31.6 µM | [8] 20 µM | [12] 10.2 µM | [14] 17.2 µM | [15] 29.9 µM | CD38, CD38 (gene 952) 30.4 µM | [16] 20 µM | [17] 20 µM | [18] 29.7 µM

CNC(=O)Oc1cc(C)c(SC)c(C)c1
active: [1] 20 µM | [2] 13 µM | [3] 20 µM | [4] 24.6 µM | [7] 20 µM | [12] 7.52 µM | [14] 20 µM
not listed: [19]
inactive: all other assays above

CCc1cc(C)cc(CC)c1-c1c(OC(=O)C(C)(C)C)n2n(c1=O)CCOCC2
active: [3] 5.7 µM | [4] 24.7 µM | [7] 9.41 µM | [12] 2.79 µM | [14] 20 µM
not listed: [19]
inactive: all other assays above
